# In PubChem BioAssay (NCATS):
# Inconclusive results are not listed. Calls of active or inactive are those of the source. Unless noted, the call rests on the fitted dose curve; in most records, active means well fitted inhibition curve with a large enough effect; inconclusive means small, poorly fitted or top-dose-only effect; inactive means flat fitted curve, though single readings scatter.
# Assays:
# [1] = qHTS drug screen for cell cycle checkpoint inhibitors in PARPi-resistant BRCA-mutant ovarian cancer cell lines. (AID 1963452; calls by dose curve); conditions: PEO1/OlaR viability, CellTiter-Glo luminescence, 96 h, stronger effect = lower value
# In short: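 PEO1, PEO4 and PEO1/OlaR ovarian cancer cells, 600 per well, exposed 96 h at 37C to a dilution series. Viability read by CellTiter-Glo luminescence, normalized to DMSO and empty wells; activity summarized as Z-AUC.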
# [2] = qHTS profiling for inhibitors of Plasmodium falciparum proliferation (AID 504749); further: potency means the concentration at half of the fitted maximal effect;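 on activity, negative = inhibition: 0% = DMSO vehicle and full inhibition = artemisinin control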; on all read-outs here: nearly all actives have a fitted effect of over 60% in size; conditions: P. falciparum in erythrocytes, SYBR Green DNA, 72 h; for activity, negative = inhibition: at 28.7 µM (top of the series)
# In short: (§1)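 In a 72 h erythrocytic culture (37 C, humidified, 5% CO2) at 2.5% hematocrit and 0.3% starting parasitemia, compounds were tested; SYBR Green I in detergent lysis buffer stained parasite DNA overnight.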
# 3D7 = test: as above; conditions: P. falciparum in erythrocytes, SYBR Green DNA, 72 h; series mostly up to 28.7 µM
# In short: as §1
# 7G8 = test: as above; conditions: P. falciparum in erythrocytes, SYBR Green DNA, 72 h; series mostly up to 28.7 µM
# In short: as §1
# AA1029 = test: as above; conditions: P. falciparum in erythrocytes, SYBR Green DNA, 72 h; series mostly up to 28.7 µM
# In short: as §1
# AS120 = test: as above; conditions: P. falciparum in erythrocytes, SYBR Green DNA, 72 h; series mostly up to 28.7 µM
# In short: as §1
# C2A = test: as above; conditions: P. falciparum in erythrocytes, SYBR Green DNA, 72 h; series mostly up to 28.7 µM
# In short: as §1
# CP191 = test: as above; conditions: P. falciparum in erythrocytes, SYBR Green DNA, 72 h; series mostly up to 28.7 µM
# In short: as §1
# CP201 = test: as above; conditions: P. falciparum in erythrocytes, SYBR Green DNA, 72 h; series mostly up to 28.7 µM
# In short: as §1
# ATS189 = test: as above; conditions: P. falciparum in erythrocytes, SYBR Green DNA, 72 h; series mostly up to 28.7 µM
# In short: as §1
# ATS95 = test: as above; conditions: P. falciparum in erythrocytes, SYBR Green DNA, 72 h; series mostly up to 28.7 µM
# In short: as §1
# CP185 = test: as above; conditions: P. falciparum in erythrocytes, SYBR Green DNA, 72 h; series mostly up to 28.7 µM
# In short: as §1
# CP192 = test: as above; conditions: P. falciparum in erythrocytes, SYBR Green DNA, 72 h; series mostly up to 28.7 µM
# In short: as §1
# [3] = qHTS for identification of novel therapeutic agents for treatment of microphthalmiaassociated transcription factor (MiT) renal cell carcinoma (RCC) (AID 1963991); conditions: CellTiter-Glo, 48 h, stronger effect = lower value
# In short: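 Three TFE3-fusion RCC lines (UOK109, UOK124, UOK145), 500 cells/well in complete medium, were treated with MIPE 4.0 compounds for 48 hours at 37 C. Viability was by CellTiter-Glo luminescence, normalized to DMSO (100%) and empty wells (0%); curves fitted over 11 concentrations.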
# CP211 = test: qHTS profiling for inhibitors of Plasmodium falciparum proliferation (AID 504749); further: nearly all actives have a fitted effect of over 60% in size; further: potency means the concentration at half of the fitted maximal effect;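 on activity, negative = inhibition: 0% = DMSO vehicle and full inhibition = artemisinin control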; conditions: P. falciparum in erythrocytes, SYBR Green DNA, 72 h; series mostly up to 28.7 µM
# In short: as §1
# CP194 = test: as above; conditions: P. falciparum in erythrocytes, SYBR Green DNA, 72 h; series mostly up to 28.7 µM
# In short: as §1
# CP203 = test: as above; conditions: P. falciparum in erythrocytes, SYBR Green DNA, 72 h; series mostly up to 28.7 µM
# In short: as §1
# [4] = measured here: PEO1 parental Z-AUC
# [5] = TFE3-RCC UOK109 viability, measured here: UOK109 Z-AUC
# [6] = TFE3-RCC viability, measured here: UOK124 Z-AUC
# [7] = TFE3-RCC viability, measured here: UOK145 Z-AUC
compound,measurement,setting,value
O=C(c1ccc(OCCN2CCCCC2)cc1)c1c(-c2ccc(O)cc2)sc2cc(O)ccc12,Z-AUC,[1],0.6 (inactive)
same,Z-AUC,[1]; [4],0.409
same,Z-AUC,[1]; measured here: PEO4 Z-AUC,0.0416
same,Potency,[2]; parasite line A,2.82 µM (active)
same,Potency,[2]; parasite line B,11.2 µM (active)
same,Potency,3D7,2 µM (active)
same,Potency,7G8,2.51 µM (active)
same,Potency,AA1029,11.2 µM (active)
same,Potency,AS120,2.82 µM (active)
same,Potency,C2A,10 µM (active)
same,Potency,CP191,5.01 µM (active)
same,Potency,CP201,9.53 µM (active)
Clc1ccc(C(c2ccccc2Cl)C(Cl)Cl)cc1 (stereo not given),Z-AUC,[1],-0.334 (inactive)
same,Z-AUC,[1]; [4],0.14
same,Z-AUC,[1]; measured here: PEO4 Z-AUC,0.236
same,"activity, negative = inhibition",[2]; parasite line A,-12.9% (inactive)
same,"activity, negative = inhibition",[2]; parasite line B,-9.4% (inactive)
same,Potency,AA1029,inactive
same,Potency,AS120,inactive
same,Potency,ATS189,inactive
same,Potency,ATS95,inactive
same,Potency,C2A,inactive
same,Potency,CP185,inactive
same,Potency,CP192,inactive
COc1ccccc1OCCNCC(O)COc1cccc2[nH]c3ccccc3c12 (stereo not given),z-score,[3]; [5],0.499
same,z-score,[3]; [6],0.302
same,z-score,[3]; [7],0.158
same,Potency,7G8,8.91 µM (active)
same,Potency,AA1029,8.91 µM (active)
same,Potency,AS120,3.98 µM (active)
same,Potency,ATS95,12.6 µM (active)
same,Potency,C2A,10 µM (active)
same,Potency,CP192,inactive
same,Potency,CP201,inactive
same,Potency,CP211,inactive
CC(C)NCC(O)c1ccc(O)c(O)c1 (stereo not given),Z-AUC,[1],1.31 (inactive)
same,Z-AUC,[1]; [4],0.911
same,Z-AUC,[1]; measured here: PEO4 Z-AUC,0.816
same,"activity, negative = inhibition",[2]; parasite line A,-3.62% (inactive)
same,"activity, negative = inhibition",[2]; parasite line B,-0.405% (inactive)
same,Potency,3D7,inactive
same,Potency,AA1029,inactive
same,Potency,AS120,inactive
same,Potency,ATS189,inactive
same,Potency,ATS95,inactive
same,Potency,C2A,inactive
same,Potency,CP185,inactive
same,Potency,CP191,inactive
same,Potency,CP192,inactive
same,Potency,CP194,inactive
same,Potency,CP201,inactive
same,Potency,CP203,inactive
same,Potency,CP211,inactive
Cn1ccc2cc3c(cc21)CCN3C(=O)Nc1cccnc1,Z-AUC,[1],0.66 (inactive)
same,Z-AUC,[1]; [4],0.473
same,Z-AUC,[1]; measured here: PEO4 Z-AUC,0.355
same,Potency,7G8,8.91 µM (active)
CN(Cc1cnc2nc(N)nc(N)c2n1)c1ccc(C(=O)N[C@@H](CCC(=O)O)C(=O)O)cc1,Z-AUC,[1],0.203 (inactive)
same,Z-AUC,[1]; [4],0.268
same,Z-AUC,[1]; measured here: PEO4 Z-AUC,0.255
same,Potency,[2]; parasite line A,0.112 µM (active)
same,Potency,[2]; parasite line B,0.141 µM (active)
same,Potency,3D7,0.141 µM (active)
same,Potency,7G8,0.126 µM (active)
same,Potency,AA1029,inactive
same,Potency,AS120,0.141 µM (active)
same,Potency,C2A,0.251 µM (active)
same,Potency,CP192,inactive
same,Potency,CP194,inactive
same,Potency,CP201,inactive
same,Potency,CP211,inactive
CCOC(=O)c1ncn2c1CN(C)C(=O)c1cc(F)ccc1-2,Z-AUC,[1],1.34 (inactive)
same,Z-AUC,[1]; [4],1.08
same,Z-AUC,[1]; measured here: PEO4 Z-AUC,1.29
same,"activity, negative = inhibition",[2]; parasite line A,8.32% (inactive)
same,"activity, negative = inhibition",[2]; parasite line B,17% (inactive)
same,Potency,3D7,inactive
same,Potency,AA1029,inactive
same,Potency,AS120,inactive
same,Potency,ATS189,inactive
same,Potency,ATS95,inactive
same,Potency,C2A,inactive
same,Potency,CP185,inactive
same,Potency,CP191,inactive
same,Potency,CP192,inactive
same,Potency,CP194,inactive
same,Potency,CP201,inactive
same,Potency,CP211,inactive
Clc1ccc2c(c1)C(N1CCNCC1)=Nc1ccccc1O2,z-score,[3]; [5],0.826
same,z-score,[3]; [6],0.445
same,z-score,[3]; [7],0.654
same,"activity, negative = inhibition",[2]; parasite line A,-18.9% (inactive)
same,Potency,3D7,inactive
same,Potency,C2A,inactive
same,Potency,CP185,inactive
same,Potency,CP192,inactive
same,Potency,CP201,inactive
same,Potency,CP211,inactive
CN(C)CCC=C1c2ccccc2C=Cc2ccccc21,Z-AUC,[1],-0.345 (inactive)
same,Z-AUC,[1]; [4],0.579
same,Z-AUC,[1]; measured here: PEO4 Z-AUC,0.349
same,"activity, negative = inhibition",[2]; parasite line A,-3.11% (inactive)
same,"activity, negative = inhibition",[2]; parasite line B,-19.2% (inactive)
same,Potency,3D7,inactive
same,Potency,7G8,7.94 µM (active)
same,Potency,ATS189,inactive
same,Potency,C2A,inactive
same,Potency,CP185,inactive
same,Potency,CP192,inactive
same,Potency,CP211,inactive
